Assay outcomes from PubChem.
PG9 binder: binders of HIV-1 gp120 antibody PG9, primary screen, biochemical, TR-FRET | TR-FRET gp120-PG9 antibody binding | AID 624416, 2012 | HIV-1 gp120 / PG9 antibody interaction | inhibition, % at 6.7 µM | 360,000 compounds, 0.43% hits; in the data active = inhibition above about 8.5%
UHRF1 MBD2 ctr: UHRF1 methylated DNA binding inhibitors, primary screen, counter-screen for MBD2 inhibitor project, biochemical, TR-FRET, human UHRF1, single concentration; UHRF1 binding to methylated oligo; 370,000 compounds, 0.75% hits; inhibition, % at 4.4 µM; in the data active = inhibition above about 21%;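 also: UHRF1 SRA domain binding a hemimethylated CpG hairpin DNA probe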
DNMT1 inh: human DNMT1 methyltransferase inhibitors, primary screen, biochemical, molecular beacon, fluorescence, HinP1I cleavage, uHTS; DNA (cytosine-5)-methyltransferase 1 (Homo sapiens), P26358; 360,000 compounds, 0.83% hits; inhibition (reported as % activation of signal), % at 10 µM; in the data active = inhibition above about 50%
Target sequence (P26358 504-1616 limits assumed): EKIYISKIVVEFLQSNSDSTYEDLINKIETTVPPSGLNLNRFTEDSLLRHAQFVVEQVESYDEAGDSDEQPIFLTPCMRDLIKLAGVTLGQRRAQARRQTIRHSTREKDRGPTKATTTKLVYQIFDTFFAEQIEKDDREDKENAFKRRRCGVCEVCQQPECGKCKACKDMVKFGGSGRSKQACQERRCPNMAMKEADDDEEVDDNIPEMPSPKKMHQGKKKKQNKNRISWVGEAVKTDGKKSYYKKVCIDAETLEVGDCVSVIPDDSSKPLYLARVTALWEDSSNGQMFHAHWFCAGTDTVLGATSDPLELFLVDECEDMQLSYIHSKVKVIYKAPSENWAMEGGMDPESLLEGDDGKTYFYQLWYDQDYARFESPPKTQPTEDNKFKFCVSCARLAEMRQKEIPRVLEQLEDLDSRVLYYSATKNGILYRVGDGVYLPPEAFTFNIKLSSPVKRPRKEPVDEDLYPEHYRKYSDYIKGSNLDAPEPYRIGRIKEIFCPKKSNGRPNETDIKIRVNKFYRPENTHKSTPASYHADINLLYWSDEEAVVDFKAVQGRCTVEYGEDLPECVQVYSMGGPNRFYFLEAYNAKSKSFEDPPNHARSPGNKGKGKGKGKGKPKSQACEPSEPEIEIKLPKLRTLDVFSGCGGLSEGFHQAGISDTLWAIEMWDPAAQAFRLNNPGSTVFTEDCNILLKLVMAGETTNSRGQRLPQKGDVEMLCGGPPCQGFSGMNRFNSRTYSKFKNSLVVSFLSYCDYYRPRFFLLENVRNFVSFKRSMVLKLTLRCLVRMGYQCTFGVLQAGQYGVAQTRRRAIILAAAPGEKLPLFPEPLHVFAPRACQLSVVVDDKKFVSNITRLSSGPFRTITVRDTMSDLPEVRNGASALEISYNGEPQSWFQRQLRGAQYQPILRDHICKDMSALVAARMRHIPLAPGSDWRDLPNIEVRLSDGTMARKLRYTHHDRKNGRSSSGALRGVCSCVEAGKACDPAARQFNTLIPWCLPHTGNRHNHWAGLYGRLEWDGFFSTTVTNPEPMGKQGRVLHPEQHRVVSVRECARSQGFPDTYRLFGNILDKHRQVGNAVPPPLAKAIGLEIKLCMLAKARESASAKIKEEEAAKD
LEDGF integ inh: blockers of LEDGF/p75-dependent integrase strand transfer – biochemical, TR-FRET, high throughput, primary screen. HIV-1 integrase (with human LEDGF/p75). AID 743269, 2014. inhibition, % at 3.7 µM. 370,000 compounds, 0.64% hits. TR-FRET IN-LEDGF/p75 DNA integration, Eu/Cy5;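 active = inhibition above the screen-wide mean plus 3 SD, cut at about 13% in these data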;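 also: signal is the Cy5 over europium emission ratio at 671 and 618 nm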
rCAG RNA binder: binders of r(CAG) RNA repeats, primary screen, biochemical, fluorescence | r(CAG) RNA repeat, TO-PRO-1 dye displacement fluorescence | inhibition, % at 3 µM | 370,000 compounds, 1.3% hits;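 active = inhibition above the plate cutoff, the mean of all test compounds on that plate plus 3 SD, cut at about 35% in these data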;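 also: higher means more dye released from RNA so lower well fluorescence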
MBD2 inh: inhibitors of MBD2 binding to methylated DNA, primary screen, biochemical, TR-FRET, DNA-binding domain, human; Methyl-CpG-binding domain protein 2 (Homo sapiens), Q9UBB5; 370,000 compounds, 0.31% hits; MBD2 binding to methylated oligonucleotide; inhibition, % at 4.4 µM; AID 686964, 2013; in the data active = inhibition above about 13%
rCAG bind conf: small molecules binding CAG repeat RNA – biochemical, fluorescence, confirmation | shares compounds with rCAG RNA binder | r(CAG) RNA repeat, TO-PRO-1 dye displacement fluorescence | inhibition, % at 3 µM | 4,300 compounds, 70% hits | AID 652065, 2013;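 active = inhibition above a per-plate cutoff, the mean inhibition of sample wells plus 3 SD, cut at about 35% in these data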;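 also: loss of TO-PRO-1 fluorescence as compound displaces dye from 1x1 AA loop RNA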
dCAG dye counter: displacement of TO-PRO-1 from CAG DNA duplex, counter-screen for rCAG RNA repeat binder project, biochemical, fluorescence, TO-PRO-1 dye, d(CAG) DNA oligo | shares compounds with rCAG RNA binder | d(CAG) DNA oligo TO-PRO-1 dye displacement | inhibition, % at 3 µM | 4,300 compounds, 94% hits;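 active = inhibition above its plate's cutoff, the mean test-well inhibition plus 3 SD, cut at about 4.8% in these data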;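 also: hits displace the dye from DNA and so lower well fluorescence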
Hits are given with their value. Sampled rows, rich in hits. Any-hit rate of the full collection: about 3.5%.

`COC(=O)C[C@@H]1CC[C@@H]2[C@H](COc3ccc(NC(=O)Nc4c(C)noc4C)cc3C(=O)N2C)O1` gave UHRF1 MBD2 ctr inactive, LEDGF integ inh inactive, rCAG RNA binder inactive and MBD2 inh inactive.
`C[C@@H]1CN([C@H](C)CO)C(=O)CCCn2nncc2CO[C@H]1CN(C)Cc1ccccc1C(=O)O` gave PG9 binder inactive, UHRF1 MBD2 ctr inactive, DNMT1 inh inactive, LEDGF integ inh inactive, rCAG RNA binder inactive and MBD2 inh inactive.
CC1=NN(c2ccc(C)cc2)C(=O)/C1=C/c1ccc(-c2cc([N+](=O)[O-])ccc2O)o1 was read as PG9 binder inactive, UHRF1 MBD2 ctr inactive, DNMT1 inh inactive, LEDGF integ inh inactive, rCAG RNA binder 56, MBD2 inh inactive, rCAG bind conf 64 and dCAG dye counter 34.
Screening CCOc1ccc(C2C(C(=O)Nc3ccccc3)=C(C)N=c3s/c(=C/c4cccc(OCC(=O)O)c4)c(=O)n32)cc1 (stereo unspecified) returned PG9 binder inactive, UHRF1 MBD2 ctr inactive, DNMT1 inh inactive, LEDGF integ inh inactive, rCAG RNA binder 67, MBD2 inh inactive, rCAG bind conf 83 and dCAG dye counter 54.
Cc1ccc(C2c3[nH]c4ccccc4c3C[C@H]3C(=O)N(c4ccccc4C(=O)N4CCC[C@@H]4C(=O)O)C(=O)N23)cc1 (stereo partly specified) was read as PG9 binder inactive, UHRF1 MBD2 ctr inactive, DNMT1 inh inactive, LEDGF integ inh inactive, rCAG RNA binder 39.2, MBD2 inh inactive, rCAG bind conf 56.8 and dCAG dye counter 19.4.
`COCCN1C(=O)Cc2c1nc(N)c1c(N)nc(N3CCN(c4ccc(F)cc4)CC3)c(C#N)c21` gave PG9 binder inactive, UHRF1 MBD2 ctr inactive, DNMT1 inh inactive, LEDGF integ inh inactive, rCAG RNA binder 37.6, MBD2 inh inactive, rCAG bind conf inactive and dCAG dye counter 14.8.
`COc1cc(OC)c(NC(=O)c2ccc3c(SCC(=O)O)c4c(nc3c2)CCCC4)cc1Cl` gave PG9 binder inactive, UHRF1 MBD2 ctr inactive, DNMT1 inh inactive, LEDGF integ inh inactive, rCAG RNA binder 50.6, MBD2 inh inactive, rCAG bind conf 62.1 and dCAG dye counter 24.4.
CC1=CC(C)(C)NC(=S)N1c1cccc2cc(S(=O)(=O)O)ccc12 was read as PG9 binder inactive, UHRF1 MBD2 ctr inactive, DNMT1 inh inactive, LEDGF integ inh inactive, rCAG RNA binder 43, MBD2 inh inactive, rCAG bind conf 87 and dCAG dye counter 58.
CCOC(=O)c1nn(-c2ccc(Cl)cc2)c2nc(-c3ccc(C)cc3)c(C#N)c(=O)n12 was read as PG9 binder inactive, UHRF1 MBD2 ctr inactive, DNMT1 inh inactive, LEDGF integ inh inactive, rCAG RNA binder inactive and MBD2 inh inactive.
COC(=O)c1ccc(COc2ccccc2/C=N/Nc2cccc(C(=O)O)c2)cc1 was read as PG9 binder inactive, UHRF1 MBD2 ctr inactive, DNMT1 inh inactive, LEDGF integ inh inactive, rCAG RNA binder inactive and MBD2 inh inactive.
Screening Cc1ccc(S(=O)(=O)Nc2ccc3c(c2)C(=O)c2ccccc2-3)cc1 returned PG9 binder inactive, UHRF1 MBD2 ctr inactive, DNMT1 inh inactive, LEDGF integ inh inactive, rCAG RNA binder 37.1, MBD2 inh inactive, rCAG bind conf inactive and dCAG dye counter 7.0.
COc1ccc(Br)cc1C(=O)Nc1ccccc1N1CCN(C(=O)c2ccccc2)CC1 was read as PG9 binder inactive, UHRF1 MBD2 ctr inactive, DNMT1 inh inactive, LEDGF integ inh inactive, rCAG RNA binder inactive and MBD2 inh inactive.
CCc1ccc(C(=O)Nc2cccc(-c3nn[nH]n3)c2)s1 was read as PG9 binder inactive, UHRF1 MBD2 ctr inactive, DNMT1 inh inactive, LEDGF integ inh inactive, rCAG RNA binder inactive and MBD2 inh inactive.
Screening CNC(=S)N/N=C/c1c(C(=O)OC)cnn1-c1ccc(Cl)cc1 returned UHRF1 MBD2 ctr inactive, LEDGF integ inh inactive and MBD2 inh inactive.
Screening CC(OC(=O)C1=Cc2ccccc2OC1)C(=O)NCC1CCCO1 (stereo unspecified) returned PG9 binder inactive, UHRF1 MBD2 ctr inactive, DNMT1 inh inactive, LEDGF integ inh inactive, rCAG RNA binder 71.2, MBD2 inh inactive, rCAG bind conf 78.1 and dCAG dye counter 44.0.
Screening COc1cc([N+](=O)[O-])ccc1NC(=S)NNC(=O)CCC(=O)Nc1ccccc1Cl returned PG9 binder inactive, UHRF1 MBD2 ctr inactive, DNMT1 inh inactive, LEDGF integ inh inactive, rCAG RNA binder 63.9, MBD2 inh inactive, rCAG bind conf 48.6 and dCAG dye counter 14.1.
COc1ccc(CNS(=O)(=O)c2cc3c(cc2Br)CC(C)N3C(C)=O)cc1 (stereo unspecified) was read as UHRF1 MBD2 ctr inactive, LEDGF integ inh inactive, rCAG RNA binder inactive and MBD2 inh inactive.
For CCOc1cc(/C=N/Nc2ccc(S(=O)(=O)Nc3ccccc3C(=O)O)cc2[N+](=O)[O-])cc(Cl)c1O the results were PG9 binder inactive, UHRF1 MBD2 ctr inactive, DNMT1 inh inactive, LEDGF integ inh inactive, rCAG RNA binder 66.7, MBD2 inh inactive, rCAG bind conf 92.9 and dCAG dye counter 73.5.
For OC[C@@H]1CN(Cc2ccc(F)cc2)C[C@H](n2cnc3c(N4CCCC4)ncnc32)O1 the results were PG9 binder inactive, UHRF1 MBD2 ctr inactive, DNMT1 inh inactive, LEDGF integ inh inactive, rCAG RNA binder inactive and MBD2 inh inactive.
Screening CCc1ccc(Nc2nnc(SCC(=O)Nc3ccc(C(=O)O)cc3)s2)cc1 returned PG9 binder inactive, UHRF1 MBD2 ctr inactive, DNMT1 inh inactive, LEDGF integ inh inactive, rCAG RNA binder 36, MBD2 inh inactive, rCAG bind conf inactive and dCAG dye counter 5.0.
Screening CC(C)(C)c1ccc(-c2nnc(SCC3CCCCO3)n2-c2ccc(Cl)cc2)cc1 (stereo unspecified) returned UHRF1 MBD2 ctr inactive, LEDGF integ inh inactive, rCAG RNA binder inactive and MBD2 inh inactive.
